Measurements published in PubChem BioAssay (NCI).
About 79,000 compounds went through this panel and 15% of them were active in at least one assay; those are over-represented in the sample as a whole. A number with no mark means an inactive call. Calls of active or inactive are those of the source. No stated cut-off is given here; in the data, active means growth inhibition above about 70%; inactive means the rest.

Columns and labels:
[1] = NCI Yeast Anticancer Drug Screen. Data for the rad52 strain (AID 147);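 further: 0% = growth of vehicle-treated control cultures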; details: S. cerevisiae rad52 mutant growth inhibition, active compounds read high
Method in brief: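 Here a repair-compromised yeast strain receives each compound; its growth is then quantified and normalised to vehicle-only controls.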

[2] = NCI Yeast Anticancer Drug Screen. Data for the wt1 strain (AID 149);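 further: 0% = growth of vehicle-treated wt1 cultures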; details: S. cerevisiae wt1 strain (SPY 50644) growth inhibition, active compounds read high
Method in brief: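 Measured: growth of wt1 yeast under compound versus vehicle treatment, reported as inhibition.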

[3] = NCI Yeast Anticancer Drug Screen. Data for the rad50EPP+ strain (AID 151);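 further: 0% = growth of vehicle-treated control cultures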; details: S. cerevisiae rad50 mutant strain, active compounds read high
Method in brief: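 Read-out is yeast growth inhibition relative to vehicle; cells used were the rad50EPP+ strain.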

[4] = NCI Yeast Anticancer Drug Screen. Data for the mgt1 strain (AID 153); details: S. cerevisiae mgt1 mutant growth inhibition, active compounds read high
Method in brief: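 Measured: inhibition of mgt1 yeast growth by compound, normalized to vehicle-treated cultures.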

[5] = NCI Yeast Anticancer Drug Screen. Data for the rad50 strain (AID 155);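 further: 0% = growth of vehicle-only cultures of the same strain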; details: S. cerevisiae rad50 strain growth inhibition, active compounds read high
Method in brief: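 Growth of the mutant yeast was measured after compound exposure and referenced to vehicle-treated cultures.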

[6] = NCI Yeast Anticancer Drug Screen. Data for the mec2-1 strain (AID 157); details: S. cerevisiae mec2-1 strain, active compounds read high
Method in brief: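 Using mec2-1 yeast: add compound, measure growth, express inhibition versus vehicle-treated cultures.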

[7] = NCI Yeast Anticancer Drug Screen. Data for the rad14 strain (AID 159);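 further: 0% = growth of vehicle-treated control cultures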; details: S. cerevisiae rad14 strain growth inhibition, active compounds read high
Method in brief: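 Here, inhibition of yeast growth was measured after compound exposure, using a strain with a genetic defect in DNA damage repair and vehicle-treated cultures as the reference.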

[8] = NCI Yeast Anticancer Drug Screen. Data for the sgs1 mgt1 strain (AID 161);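 further: 0% = growth of cultures given vehicle only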; details: S. cerevisiae sgs1 mgt1 strain, active compounds read high
Method in brief: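 This yeast growth screen uses a strain with defined DNA-repair lesions; compound-treated growth is compared with vehicle-treated growth.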

[9] = NCI Yeast Anticancer Drug Screen. Data for the CLN2oe strain (AID 163);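 further: 0% = growth of vehicle-only control cultures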; details: S. cerevisiae CLN2oe strain, active compounds read high
Method in brief: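 Whole-cell yeast growth assay. A strain engineered for altered cell-cycle control received compound, and inhibition relative to vehicle-treated cultures was recorded.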

[10] = NCI Yeast Anticancer Drug Screen. Data for the cln2 rad14 strain (AID 165);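 further: 0% = growth equal to vehicle treated cultures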; details: S. cerevisiae cln2 rad14 strain, active compounds read high
Method in brief: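 Yeast strain cln2 rad14, bearing defects in cell cycle control and DNA repair, serves as the test system; values reflect growth inhibition compared with vehicle.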

[11] = NCI Yeast Anticancer Drug Screen. Data for the bub3 strain (AID 167); details: S. cerevisiae bub3 mutant strain, active compounds read high
Method in brief: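 Whole-cell yeast assay. The mutant strain was incubated with compounds, and growth inhibition was determined by comparison with vehicle-treated cells.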

[12] = NCI Yeast Anticancer Drug Screen. Data for the wt2 strain (AID 169);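 further: 0% = growth of vehicle-treated yeast cultures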; details: S. cerevisiae wt2 strain growth inhibition, active compounds read high
Method in brief: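 Treated yeast vs. vehicle-treated yeast: growth inhibition determined.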

[13] = NCI Yeast Anticancer Drug Screen. Data for the mlh1 strain (AID 171);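 further: 0% = growth of vehicle-treated control cultures of the same strain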; details: S. cerevisiae mlh1 strain growth inhibition, active compounds read high
Method in brief: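 A yeast strain with a defined genetic lesion serves as the test organism. Cultures receive compound or vehicle, and growth is measured.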

[14] = NCI Yeast Anticancer Drug Screen. Data for the sgs1 strain (AID 173);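 further: 0% = growth of vehicle-only control cultures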; details: S. cerevisiae sgs1 mutant, active compounds read high
Method in brief: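 A genetically defined yeast mutant is incubated with the test compound, and its growth is compared to that of the same strain given vehicle.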

[15] = NCI Yeast Anticancer Drug Screen. Data for the mlh1 rad18 strain (AID 175); details: S. cerevisiae mlh1 rad18 strain growth inhibition, active compounds read high
Method in brief: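 Steps: expose repair-defective yeast to compound; measure growth; express inhibition against vehicle-treated controls.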

[16] = NCI Yeast Anticancer Drug Screen. Data for the rad18 strain (AID 177); details: S. cerevisiae rad18 mutant growth inhibition, active compounds read high
Method in brief: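 Measured value is growth inhibition of a yeast strain bearing a DNA repair alteration, referenced to vehicle-treated cells.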

[17] = at 5.0 µM (retest, dose inferred, filed as 0.5)
[18] = at 50.0 µM (retest, dose inferred, filed as 5.0)

O=C(O)CNC(c1ccccc1)(c1ccccc1)c1ccccc1
growth inhibition ([1]; at 1.2 µM): -9% | growth inhibition ([1]; at 3.7 µM): -2% | growth inhibition ([1]; at 11.0 µM): -2% | growth inhibition ([1]; at 33.0 µM): 92% (active) | growth inhibition ([1]; at 100.0 µM): 98% (active) | growth inhibition ([2]; at 1.2 µM): -15% | growth inhibition ([2]; at 3.7 µM): -9% | growth inhibition ([2]; at 11.0 µM): -25% | growth inhibition ([2]; at 33.0 µM): 83% (active) | growth inhibition ([2]; at 100.0 µM): 97% (active) | growth inhibition ([3]; at 1.2 µM): 11% | growth inhibition ([3]; at 3.7 µM): 4% | growth inhibition ([3]; at 11.0 µM): -6% | growth inhibition ([3]; at 33.0 µM): -3% | growth inhibition ([3]; at 100.0 µM): -5% | growth inhibition ([4]; at 1.2 µM): 19% | growth inhibition ([4]; at 3.7 µM): 13% | growth inhibition ([4]; at 11.0 µM): 16% | growth inhibition ([4]; at 33.0 µM): 87% (active) | growth inhibition ([4]; at 100.0 µM): 96% (active) | growth inhibition ([5]; at 1.2 µM): -10% | growth inhibition ([5]; at 3.7 µM): -2% | growth inhibition [5, 17]: 43% | growth inhibition ([5]; at 11.0 µM): -2% | growth inhibition ([5]; at 33.0 µM): 87% (active) | growth inhibition [5, 18]: 97% (active) | growth inhibition ([5]; at 50.0 µM): 86.3% (active) | growth inhibition ([5]; at 100.0 µM): 96% (active) | growth inhibition ([6]; at 1.2 µM): -1% | growth inhibition ([6]; at 3.7 µM): 12% | growth inhibition [6, 17]: 35% | growth inhibition ([6]; at 11.0 µM): 6% | growth inhibition ([6]; at 33.0 µM): 91% (active) | growth inhibition [6, 18]: 91% (active) | growth inhibition ([6]; at 50.0 µM): 90% (active) | growth inhibition ([6]; at 100.0 µM): 99% (active) | growth inhibition ([7]; at 1.2 µM): -2% | growth inhibition ([7]; at 3.7 µM): -6% | growth inhibition ([7]; at 11.0 µM): -6% | growth inhibition ([7]; at 33.0 µM): 90% (active) | growth inhibition ([7]; at 100.0 µM): 98% (active) | growth inhibition [8, 17]: 2% | growth inhibition [8, 18]: 98% (active) | growth inhibition ([8]; at 50.0 µM): 90.8% (active) | growth inhibition ([9]; at 1.2 µM): -14% | growth inhibition ([9]; at 3.7 µM): -12% | growth inhibition ([9]; at 11.0 µM): -6% | growth inhibition ([9]; at 33.0 µM): 85% (active) | growth inhibition ([9]; at 100.0 µM): 98% (active) | growth inhibition [10, 17]: 18% | growth inhibition [10, 18]: 99% (active) | growth inhibition ([10]; at 50.0 µM): 86.3% (active) | growth inhibition ([11]; at 1.2 µM): -5% | growth inhibition ([11]; at 3.7 µM): 13% | growth inhibition [11, 17]: -8% | growth inhibition ([11]; at 11.0 µM): 24% | growth inhibition ([11]; at 33.0 µM): 94% (active) | growth inhibition [11, 18]: 97% (active) | growth inhibition ([11]; at 50.0 µM): 90.7% (active) | growth inhibition ([11]; at 100.0 µM): 98% (active) | growth inhibition ([12]; at 1.2 µM): -27% | growth inhibition ([12]; at 3.7 µM): -20% | growth inhibition ([12]; at 11.0 µM): -9% | growth inhibition ([12]; at 33.0 µM): 82% (active) | growth inhibition ([12]; at 100.0 µM): 98% (active) | growth inhibition ([13]; at 1.2 µM): -32% | growth inhibition ([13]; at 3.7 µM): -29% | growth inhibition ([13]; at 11.0 µM): -20% | growth inhibition ([13]; at 33.0 µM): 82% (active) | growth inhibition ([13]; at 100.0 µM): 97% (active) | growth inhibition ([14]; at 1.2 µM): 3% | growth inhibition ([14]; at 3.7 µM): 3% | growth inhibition ([14]; at 11.0 µM): 5% | growth inhibition ([14]; at 33.0 µM): 89% (active) | growth inhibition ([14]; at 100.0 µM): 97% (active) | growth inhibition [15, 17]: 37% | growth inhibition [15, 18]: 91% (active) | growth inhibition ([15]; at 50.0 µM): 89.9% (active) | growth inhibition ([16]; at 1.2 µM): -5% | growth inhibition ([16]; at 3.7 µM): -6% | growth inhibition ([16]; at 11.0 µM): -4% | growth inhibition ([16]; at 33.0 µM): 89% (active) | growth inhibition ([16]; at 100.0 µM): 97% (active)
